In the library only some 27% were active in any assay of this set; here they are far more common.
CYP2C19 inh: inhibitors of human CYP2C19. P33261. CYP2C19 Supersomes, luciferin-H EGE luminescence, 30 min. inhibition, % at 5 µM. actives 21% (n = 96,000). AID 778;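 active means CYP2C19 inhibition above a set limit at 5 µM in the primary screen, cut at about 50% in these data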
CYP2C19 activ: increases human CYP2C19 enzyme activity; P33261; recombinant CYP2C19, luciferin-H EGE luminescence; stronger effect = higher value; 0 = fully inhibited enzyme, 1 = untreated enzyme; activation factor at 5 µM; 96,000 tested, under 10 active; AID 1025;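 active means activation factor of at least 2 at 5 µM in the primary screen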
CYP2C9 inh: inhibitors of human CYP2C9; P11712; CYP2C9 Supersomes, luciferin-H conversion, luminescence; inhibition, % at 5 µM; actives 20% (n = 96,000);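 active means blocking of liver enzyme CYP2C9 beyond about 50% at 5 µM, limit read from the data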
Cav32 inh: inhibitors of human Cav3.2 T-type calcium channel. O95180. B-score at 10 µM. actives 4% (n = 100,000). Cav3.2-expressing cells, Fluo-4 calcium fluorescence FDSS; stronger effect = lower value;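 active means single-dose well whose peak fluorescence ratio is a statistical outlier from its plate by either plate-standardised score or position-corrected B-score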
CYP2C9 act: CYP2C9 (human) activation | recombinant CYP2C9, luciferin-H conversion, luminescence; stronger effect = higher value; factor 1 = untreated enzyme, 0 = blocked | activation factor at 5 µM | actives 1.4% (n = 96,000) | P11712;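 active means activation factor of 2 or more for CYP2C9 at a 5 µM dose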
Hits are given with their value; 0 = inactive; - = no result shown.

SMILES | CYP2C19 inh | CYP2C19 activ | CYP2C9 inh | Cav32 inh | CYP2C9 act
CCOC(=O)c1ccc(NS(=O)(=O)c2ccc3c(c2)CCCN3C(C)=O)cc1 | 0 | 0 | 72 | 0 | 0
CC12CC(NC(=O)N1c1cccc(C(=O)N3CCN(c4ccccn4)CC3)c1)c1ccccc1O2 (stereo not drawn) | 0 | 0 | 63 | 0 | 0
CCCOc1ccc(C(=O)N2CCCC2)cc1OC | 0 | 0 | 0 | 0 | 0
CN(C)S(=O)(=O)c1cccc(C(=O)NC2CCCc3ccccc32)c1 (stereo not drawn) | 0 | 0 | 0 | 0 | 0
O=C(COC(=O)c1cccnc1Nc1ccccc1F)NCCN1C(=O)CSC1=O | 84.2 | 0 | 0 | 0 | 0
CCOC(=O)c1c(C)[nH]c(C(=O)CN2CCOCC2)c1C | 0 | 0 | 0 | 0 | 0
COc1cccc(COc2ccc3c(C)c(Cc4ccccc4)c(=O)oc3c2)c1 | - | - | - | -3.7 | -
CCCC(=O)Nc1ccc(S(=O)(=O)N2CCOCC2)cc1 | - | - | - | 0 | -
O=c1cc(O)n(-c2ccc(Cl)cc2)c(=S)[nH]1 | 0 | 0 | 0 | - | 0
c1ccc(-n2c(SCC3CCCCO3)nnc2-c2cccs2)cc1 (stereo not drawn) | 0 | 0 | 0 | 0 | 0
C#CCOC(=O)C(NC(=O)c1ccccc1)=C1CCCCC1 | 0 | 0 | 67.9 | 0 | 0
O=C(/C=C/c1ccccc1Cl)NCc1ccccc1 | 0 | 0 | 0 | 0 | 2.1
COc1cc(OC)c(C2CC(=O)N3CN(c4ccc(C)cc4)CSC3=C2C#N)cc1OC (stereo not drawn) | 0 | 0 | 0 | - | 0
Cc1ccc(C(=O)Nc2cnc3sc(C)nn3c2=O)cc1 | 0 | 0 | 0 | 0 | 0
N#Cc1c(N)n[nH]c1CCCN | 0 | 0 | 0 | 0 | 0
O=C(c1ccc(Br)o1)N1CCN=C1SCc1cccnc1 | 89 | 0 | 64 | 0 | 0
O=C(Cn1ncc2c(=O)oc3ccccc3c21)NCCCN1CCCC1=O | 80.0 | 0 | 0 | 0 | 0
CC1(C)CC2CC(C)(CN2C(=O)CCCN2C(=O)c3ccccc3C2=O)C1 (stereo not drawn) | 86.4 | 0 | 0 | 0 | 0
COc1ccc(NC(C)C(=O)Nc2ccc(C#N)cc2)cc1Cl (stereo not drawn) | 100 | 0 | 98 | 0 | 0
COCCNC(=O)CS(=O)(=O)Cc1nc(-c2ccc(C)cc2)oc1C | 0 | 0 | 0 | 0 | 0
COc1ccc(C(=O)COC(=O)CCCn2c(=O)oc3ccccc32)cc1 | - | - | - | 0 | -
Cc1ccc(C(=O)NCCNc2ccc(Cl)cc2[N+](=O)[O-])o1 | 0 | 0 | 55.2 | 0 | 0
COc1ccc(S(=O)(=O)Nc2ccc(CC#N)cc2)cc1 | 100.0 | 0 | 84.9 | 0 | 0
CC1CCN(C(=O)c2cc(-c3ccccc3O)on2)CC1 | 67.3 | 0 | 0 | 0 | 0
COC(=O)C(NNc1ccccc1C)(NC(=O)c1ccc(F)cc1)C(F)(F)F (stereo not drawn) | 78.9 | 0 | 53.8 | -4.88 | 0
SMILES | CYP2C19 inh | CYP2C19 activ | CYP2C9 inh | Cav32 inh | CYP2C9 act
CCO[C@@H]1OC(C(=O)N2CCN(C)CC2)=C[C@H](c2coc3ccccc3c2=O)[C@H]1CCCO | - | - | - | 0 | -
COCCN(C(=O)C(C)C)c1nnc(-c2cccc(C)c2)s1 | 0 | 0 | 60.8 | 0 | 0
CCCc1ccc(OCc2ccc(C(=O)N3CCN(c4ccccn4)CC3)o2)c(OC)c1 | 57 | 0 | 57 | -4.9 | 0
N#Cc1c(Cl)c(Cl)c2nnc(-c3ccc(Br)cc3)n2c1Cl | 0 | 0 | 94 | 0 | 0
O=C(NCc1ccccc1C(F)(F)F)C1CC(c2cccc(F)c2)=NO1 (stereo not drawn) | - | - | - | 0 | -
N#Cc1ccc(C(c2nnnn2C2CCCC2)N2CCC(Cc3ccccc3)CC2)cc1 (stereo not drawn) | 56 | 0 | 0 | -6.2 | 0
CCCCN(Cc1cc2cc(OC)ccc2[nH]c1=O)C(=O)c1ccco1 | 74 | 0 | 70 | 0 | 0
CCN(C(=O)C1CCN(S(=O)(=O)c2cccc3nonc23)CC1)c1ccccc1 | 0 | 0 | 0 | 0 | 0
Cc1cc(C(=O)NC2CCCc3ccccc32)c(C)o1 (stereo not drawn) | 0 | 0 | 70 | 0 | 0
c1ccc(-c2nnc3sc(-c4csc5c4CCCC5)nn23)cc1 | 0 | 0 | 0 | 0 | 0
CN(C)Cc1cc(C(C)(C)c2cc(CN(C)C)c(O)c(CN(C)C)c2)cc(CN(C)C)c1O | - | - | - | 0 | -
CCSc1nnc(NC(=O)CCNS(=O)(=O)c2cc(Br)cnc2N)s1 | 0 | 0 | 62 | 0 | 0
COc1ccccc1CC(=O)N1CCN(c2ccccn2)CC1 | 58 | 0 | 0 | 0 | 0
CCn1c(CNC(=O)Cc2ccc(OC)cc2)nnc1SCC(=O)NC1CCCCC1 | 0 | 0 | 0 | 0 | 0
CC(C)(C)OC(=O)NC(CCCCNC=O)C(=O)O (stereo not drawn) | 0 | 0 | 0 | 0 | 0
COc1ccc(C(=O)CSc2nnc(COc3ccc(C#N)cc3)n2-c2ccccc2)cc1 | 0 | 0 | 0 | 0 | 0
CCCc1cc(=O)[nH]c(Nc2cc(OC)ccc2OC)n1 | 0 | 0 | 0 | 0 | 0
CCN(CC)S(=O)(=O)c1ccc2oc(C(=O)N3CCCCCC3)c(C)c2c1 | 0 | 0 | 56 | 0 | 0
CCc1c(C)nc2ncnn2c1NCCc1ccccc1 | 64 | 0 | 0 | 0 | 0
CC(=O)c1cccc(NC(=O)c2ccc(S(=O)(=O)N3CCCCC3)cc2)c1 | 0 | 0 | 0 | 0 | 0
COc1ccc(C(N)=O)cc1N | 0 | 0 | 0 | 0 | 0
O=C(c1ccc(Cl)cc1)c1oc2ccccc2c1CS(=O)(=O)c1ccccc1 | 0 | 0 | 0 | 0 | 0
CC(/C=N\N1CCN(c2ccc(Cl)cc2)CC1)=C\c1ccccc1 | 0 | 0 | 0 | 0 | 0
CCOC(=O)c1c(NC(=O)CSc2nnc(CNC(=O)c3ccco3)n2C)sc2c1CCC2 | 0 | 0 | 70.5 | 0 | 0
Cc1nnc(SCCn2c(N3CC(C)CC(C)C3)nc3c2c(=O)[nH]c(=O)n3C)s1 (stereo not drawn) | 0 | 0 | 61 | 0 | 0
COCc1nnc(SCC(=O)NC(C)c2ccccc2)n1-c1ccccc1 (stereo not drawn) | 59.4 | 0 | 55.2 | 0 | 0
CCOc1cc(-c2nc(-c3ccc(C)nc3OC)no2)cc(OCC)c1OCC | 97 | 0 | 76 | 0 | 0
CCOC(=O)CN1C(=O)C(C)(C)Oc2ccc(C(=O)Nc3ccccc3OC)cc21 | 81.8 | 0 | 0 | - | 0
CCN(CC)c1ncc(C)c(=O)[nH]1 | 0 | 0 | 0 | 0 | 0

Screening data deposited in PubChem by several laboratories.
